# Measurements as given in PubChem BioAssay.
# A number with no mark means an inactive call. Where a call stands in place of a potency, no number is given. For some assays here: Potency and affinity values are given separately. The source made the active and inactive calls. Unless noted, the rule behind the calls is not given here.
# What was measured:
# [1] = antimalarial activity against Dd2 strain (AID 2302;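 active = growth inhibition above 50% at the single 2 µM test dose, taken to imply half-maximal potency below 2 µM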); settings: P. falciparum Dd2 in RBCs, LDH growth readout, 72 h; at 2 µM; active compounds read high
# [2] = HepG2 cytotoxicity, primary screen, cytotoxicity control for P. falciparum antimalarial project, cell-based, ATP luminescence (AID 2303;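 active = inhibition above 50%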); settings: HepG2 viability, 24-48 h, at 10 µM, active compounds read high
# [3] = target: L-lactate dehydrogenase (Plasmodium falciparum (isolate CDC / Honduras)) (UniProt Q27743); test: PfLDH activity inhibition – cell lysate, 3D7 strain, counter-screen for P. falciparum growth inhibition project (AID 2304); settings: P. falciparum 3D7 crude extract, LDH APAD/NBT absorbance; at 2 µM; active compounds read high
# [4] = inhibition of 3D7 malaria parasite growth – strain 3D7 (AID 2306); settings: P. falciparum 3D7 erythrocytic growth, LDH absorbance, 72 h; at 2 µM; active compounds read high
# [5] = target: Calcium-dependent protein kinase 1 (Plasmodium falciparum (isolate 3D7)) (UniProt P62344); test: PfCDPK1 kinase inhibitors, biochemical, TCAMS library (AID 1159585; cut-off not given, nearly all actives have IC50 up to about 0.98 µM;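 note: inhibitors leave more ATP so luminescence rises with inhibition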); settings: recombinant PfCDPK1, Kinase-Glo ATP depletion luminescence
# [6] = target: Plasmodium falciparum protein kinase 6 (PK6, PF3D7_1337100) (UniProt Q8IDW1); test: PfPK6 kinase inhibitors, biochemical, TCAMS library (AID 1159586); settings: recombinant PfPK6, Kinase-Glo ATP depletion luminescence
# [7] = target: Protein kinase 7 (PK7), Plasmodium falciparum 3D7 (PF3D7_0213400) (UniProt Q7YTF7); test: inhibition of Plasmodium PK7 catalytic activity – biochemical, TCAMS antimalarial set, Kinase-Glo luminescence (AID 1159587); settings: recombinant PfPK7, Kinase-Glo ATP depletion luminescence
# [8] = target: Calcium-dependent protein kinase 4 (Plasmodium falciparum (isolate 3D7)) (UniProt Q8IBS5); test: PfCDPK4 kinase inhibitors, biochemical, TCAMS library (AID 1159588; cut-off not given, nearly all actives have IC50 up to about 0.91 µM); settings: recombinant PfCDPK4, Kinase-Glo ATP depletion luminescence
# Calcium-dependent protein kinase 4 (Plasmodium falciparum (isolate 3D7)), sequence (Q8IBS5 whole entry, looked up): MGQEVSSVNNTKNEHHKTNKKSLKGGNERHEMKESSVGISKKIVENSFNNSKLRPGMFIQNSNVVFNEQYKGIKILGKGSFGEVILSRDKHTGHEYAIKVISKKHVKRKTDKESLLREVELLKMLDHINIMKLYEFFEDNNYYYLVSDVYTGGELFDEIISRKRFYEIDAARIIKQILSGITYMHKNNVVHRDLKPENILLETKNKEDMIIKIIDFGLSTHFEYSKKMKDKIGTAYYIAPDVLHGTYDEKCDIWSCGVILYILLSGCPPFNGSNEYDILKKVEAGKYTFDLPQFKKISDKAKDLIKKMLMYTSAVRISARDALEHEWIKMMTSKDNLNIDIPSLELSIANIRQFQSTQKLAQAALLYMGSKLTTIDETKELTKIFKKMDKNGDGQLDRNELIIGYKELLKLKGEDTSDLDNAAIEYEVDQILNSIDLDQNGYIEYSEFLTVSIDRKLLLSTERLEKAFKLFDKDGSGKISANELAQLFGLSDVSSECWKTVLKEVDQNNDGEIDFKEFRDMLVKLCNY
# L-lactate dehydrogenase (Plasmodium falciparum (isolate CDC / Honduras)), sequence (Q27743 whole entry, looked up): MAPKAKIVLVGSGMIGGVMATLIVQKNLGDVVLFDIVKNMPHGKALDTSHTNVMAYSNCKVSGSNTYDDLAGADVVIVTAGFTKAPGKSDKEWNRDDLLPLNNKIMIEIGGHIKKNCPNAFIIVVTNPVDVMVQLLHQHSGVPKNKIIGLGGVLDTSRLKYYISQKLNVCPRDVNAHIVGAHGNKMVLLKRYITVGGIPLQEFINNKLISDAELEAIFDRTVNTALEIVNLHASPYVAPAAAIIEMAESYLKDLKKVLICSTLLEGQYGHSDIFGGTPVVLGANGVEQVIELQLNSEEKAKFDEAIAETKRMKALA
# Calcium-dependent protein kinase 1 (Plasmodium falciparum (isolate 3D7)), sequence (P62344 whole entry, looked up): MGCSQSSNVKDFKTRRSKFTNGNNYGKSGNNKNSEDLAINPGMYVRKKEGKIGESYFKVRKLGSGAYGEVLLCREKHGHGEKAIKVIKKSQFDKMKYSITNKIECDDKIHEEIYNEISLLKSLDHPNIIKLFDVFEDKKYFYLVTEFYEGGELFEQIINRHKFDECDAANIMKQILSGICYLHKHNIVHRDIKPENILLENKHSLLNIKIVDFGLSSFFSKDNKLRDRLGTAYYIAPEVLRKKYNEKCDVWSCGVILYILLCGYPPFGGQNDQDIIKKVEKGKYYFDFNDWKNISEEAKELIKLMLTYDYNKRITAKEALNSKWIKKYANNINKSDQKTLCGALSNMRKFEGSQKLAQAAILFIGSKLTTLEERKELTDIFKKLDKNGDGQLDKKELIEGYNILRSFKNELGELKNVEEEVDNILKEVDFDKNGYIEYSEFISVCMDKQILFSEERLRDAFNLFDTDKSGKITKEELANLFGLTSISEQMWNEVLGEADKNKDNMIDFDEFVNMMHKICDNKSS
# Protein kinase 7 (PK7), Plasmodium falciparum 3D7 (PF3D7_0213400), sequence (Q7YTF7 1-343): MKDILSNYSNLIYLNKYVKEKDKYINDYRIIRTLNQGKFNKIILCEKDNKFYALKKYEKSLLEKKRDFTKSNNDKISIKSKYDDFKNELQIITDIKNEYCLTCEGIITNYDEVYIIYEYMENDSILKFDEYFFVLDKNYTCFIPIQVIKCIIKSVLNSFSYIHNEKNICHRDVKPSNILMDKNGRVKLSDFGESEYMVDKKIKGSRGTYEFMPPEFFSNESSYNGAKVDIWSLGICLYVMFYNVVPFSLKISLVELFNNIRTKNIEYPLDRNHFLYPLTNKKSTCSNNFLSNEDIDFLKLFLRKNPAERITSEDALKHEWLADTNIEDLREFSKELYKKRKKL
# Plasmodium falciparum protein kinase 6 (PK6, PF3D7_1337100), sequence (Q8IDW1 1-305): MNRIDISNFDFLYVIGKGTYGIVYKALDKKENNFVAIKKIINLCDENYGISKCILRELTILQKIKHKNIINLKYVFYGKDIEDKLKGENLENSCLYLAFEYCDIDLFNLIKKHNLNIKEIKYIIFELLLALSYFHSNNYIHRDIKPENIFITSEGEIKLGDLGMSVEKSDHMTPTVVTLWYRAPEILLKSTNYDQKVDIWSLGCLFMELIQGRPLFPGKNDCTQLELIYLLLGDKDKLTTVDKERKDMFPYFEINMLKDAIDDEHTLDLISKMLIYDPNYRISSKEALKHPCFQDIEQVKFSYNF
SMILES,growth inhibition [1],inhibition [2],inhibition [3],growth inhibition [4],outcome [5],outcome [6],outcome [7],outcome [8]
Cc1ccc(-c2cccc3c(NC(=O)Nc4ccc5nccc(N6CCN(C)CC6)c5c4)cccc23)cn1,89% (active),6%,-7%,90% (active),inactive,inactive,inactive,inactive
O=C(NCc1ccc(F)cc1)Nc1ccc(-c2ccc(-c3nc4ccccc4[nH]3)cc2)cc1,98% (active),43%,4%,101% (active),inactive,inactive,inactive,inactive
Cc1ccc2c(=O)c3cc(C)ccc3[nH]c2c1,94% (active),10%,5%,96% (active),inactive,inactive,inactive,inactive
Nc1nc(N)c2c(Cl)c(N3CCOCC3)ccc2n1,3%,65% (active),1%,96% (active),inactive,inactive,inactive,inactive
Cc1cc(NN=Cc2cccc(F)c2)c2cc(F)ccc2n1,99% (active),7%,-1%,101% (active),inactive,inactive,inactive,inactive
COc1ccccc1-c1ccc(C(=O)NCC2CCCN(Cc3cccc(C(F)(F)F)c3)C2)s1 (stereo not given),37%,18%,3%,81% (active),inactive,inactive,inactive,inactive
Cc1cccc2[nH]c(-c3ccc(-c4cccc(CN5CCN(CCO)CC5)c4)cc3)nc12,55% (active),20%,-3%,100% (active),inactive,inactive,inactive,inactive
Cc1c(CCC#N)c(NCc2ccccc2)n2c(nc3ccccc32)c1C#N,99% (active),16%,2%,100% (active),inactive,inactive,inactive,inactive
O=C(Nc1ccc(OC(F)(F)F)cc1)Nc1ccc([N+](=O)[O-])cc1,100% (active),41%,3%,100% (active),inactive,inactive,inactive,inactive
Cc1cc(OCCCN2CCC(NS(=O)(=O)c3cccc(Br)c3)C2)c2ccccc2n1 (stereo not given),40%,13%,3%,86% (active),inactive,inactive,inactive,inactive
COc1c(C2=CCN(CCCCNC(=O)c3ccc(-c4ccc(C#N)cc4)cc3)CC2)ccc2c1CCCC2,82% (active),44%,7%,94% (active),inactive,inactive,inactive,inactive
NOCCCCOc1ccc(Cl)cc1,-1%,2%,-4%,98% (active),inactive,inactive,inactive,inactive
O=C(NC1CC1)c1ccc(N2CCC(c3ccccc3)CC2)nc1,92% (active),16%,1%,93% (active),inactive,inactive,inactive,inactive
CN(c1ccc2c(c1)nc(Nc1ccc(Cl)cc1)n2C)c1ccnc(Nc2ccc(CS(C)(=O)=O)cc2)n1,52% (active),91% (active),-7%,97% (active),inactive,inactive,inactive,inactive
CN(C)Cc1c(O)ccc2[nH]c(-c3cccc(F)c3)nc12,71% (active),9%,-2%,99% (active),inactive,inactive,inactive,inactive
O=C(NCCN1CCCC1)c1ccc(-c2ccc(-c3nc4ccc(C(F)(F)F)cc4[nH]3)s2)cc1,65% (active),31%,4%,97% (active),inactive,inactive,inactive,inactive
Cc1ccc(Nc2nc(NN=Cc3ccccc3[N+](=O)[O-])nc(Nc3ccc([N+](=O)[O-])cc3)n2)cc1C,81% (active),4%,5%,101% (active),inactive,inactive,inactive,inactive
Cc1cccc2[nH]c(-c3ccc(-c4ccc(C(=O)NCCc5cn(C)cn5)cc4)s3)nc12,8%,-6%,-2%,88% (active),inactive,inactive,inactive,inactive
COc1cc(NC(=O)c2c(-c3c(F)cccc3Cl)noc2C)c(OC)cc1Cl,17%,-12%,5%,89% (active),inactive,inactive,inactive,inactive
COCn1ncc2cc(-c3cccc(NC(=O)c4csc(NC(C)=O)n4)c3)ccc21,68% (active),0%,7%,89% (active),inactive,inactive,inactive,inactive

SMILES,growth inhibition [1],inhibition [2],inhibition [3],growth inhibition [4],outcome [5],outcome [6],outcome [7],outcome [8]
CCOc1ccc(C(=O)Nc2cc(Br)c3c(c2)CNCC3)cc1C#N,32%,17%,-6%,97% (active),inactive,inactive,inactive,inactive
CCOc1cc(C(=O)NCCCN2CCCCC2C)ccc1-c1nc2ccc(Cl)cc2[nH]1 (stereo not given),0%,2%,-2%,89% (active),inactive,inactive,inactive,inactive
O=C(C(=O)c1ccc(Nc2ccnc3cc(-c4ccccn4)ccc23)cc1)c1ccccc1,34%,22%,-4%,93% (active),inactive,inactive,inactive,inactive
CCOc1ccc(C(C)NC(=O)C2COc3ccccc3O2)cc1OCC (stereo not given),100% (active),-4%,1%,101% (active),inactive,inactive,inactive,inactive
NC1=NC(Cc2ccccc2)N(c2ccc(Cl)cc2)C(N)=N1 (stereo not given),4%,21%,-2%,93% (active),inactive,inactive,inactive,inactive
Cc1cc2c3c(N)nc(N)nc3ccc2n1C(C)C,0%,70% (active),2%,93% (active),inactive,inactive,inactive,inactive
CCCCCCCCNCC(O)c1cc(-c2ccc(Cl)cc2)nc2cc(C)ccc12 (stereo not given),99% (active),0%,-2%,99% (active),inactive,inactive,inactive,inactive
O=C(/C=C/c1ccc(Cl)c(Cl)c1)NCCCCCN1CCC(NC(=O)Nc2cc(Cl)ccc2Cl)CC1,31%,99% (active),0%,99% (active),inactive,inactive,inactive,inactive
Cc1cc(C(=O)Nc2ccc(OCc3ccccc3)cc2)on1,89% (active),1%,1%,87% (active),inactive,inactive,inactive,inactive
CC(C)Cc1cnc2nc(N)nc(N)c2c1,-2%,66% (active),1%,98% (active),inactive,inactive,inactive,inactive
O=C(Nc1ccc(I)cc1)N1CCc2sccc2C1CN1CCCCC1 (stereo not given),0%,33%,6%,90% (active),inactive,inactive,inactive,inactive
O=C(CSc1n[nH]c(=O)n1Cc1ccccc1)Nc1ccccc1-c1ccccc1,36%,-8%,3%,89% (active),inactive,inactive,inactive,inactive
CCOc1cc(C(=O)NC2CCN(Cc3ccccc3)CC2)ccc1-c1nc2cc(Cl)c(Cl)cc2[nH]1,99% (active),24%,2%,101% (active),inactive,inactive,inactive,inactive
COc1ccccc1C1CC(c2ccccc2)=NN1C(=O)c1ccccc1 (stereo not given),93% (active),13%,-3%,100% (active),inactive,inactive,inactive,inactive
COc1c(C2CCN(CCCCNC(=O)c3ccc(-c4ccc(C#N)cc4)c(O)c3)CC2)ccc2c1CCCC2,78% (active),35%,-2%,100% (active),inactive,inactive,inactive,inactive
Cc1cccc(-c2ccc(CNC3CCN(CC4Cn5c(=O)ccc6ccc(F)c4c65)CC3)cn2)c1 (stereo not given),2%,-2%,-2%,90% (active),inactive,inactive,inactive,inactive
CCOC(=O)c1ccc(-n2c(C)cc(C=C3SC(=Nc4ccccc4)N(C4CCCC4)C3=O)c2C)cc1,61% (active),2%,0%,98% (active),inactive,inactive,inactive,inactive
O=C(Cc1cnc[nH]1)Nc1ccc(-c2ccc(-c3nc4ccccc4[nH]3)s2)cc1,34%,44%,1%,90% (active),inactive,inactive,inactive,inactive
CCN(CCCN1CCCCC1)c1cc(C)nc(Nc2cccc(OC(F)(F)F)c2)n1,99% (active),32%,-2%,102% (active),inactive,inactive,inactive,inactive
COc1ccc2ncc(F)c(CCN3CCC(NCc4cnc5c(c4)NC(=O)CS5)CC3)c2c1,16%,16%,3%,99% (active),inactive,inactive,inactive,inactive
